Measured values: PubChem BioAssay AID652105 (National Center for Advancing Translational Sciences (NCATS), 2013)
The whole screen tested about 330,000 compounds, of which about 4,100 (1.2%) were called active. Roughly 2% stayed inconclusive and do not appear here. What follows is part of a selection rich in actives, with near analogues and random picks from the rest. Values without a mark were called inactive. The calls were made as follows: active = max response of -50% or lower; inconclusive = between -30% and -50%; inactive = -30% or higher.

Target: Phosphatidylinositol 5-phosphate 4-kinase type-2 alpha (Homo sapiens) (UniProt P48426)
Sequence (P48426 whole entry, looked up): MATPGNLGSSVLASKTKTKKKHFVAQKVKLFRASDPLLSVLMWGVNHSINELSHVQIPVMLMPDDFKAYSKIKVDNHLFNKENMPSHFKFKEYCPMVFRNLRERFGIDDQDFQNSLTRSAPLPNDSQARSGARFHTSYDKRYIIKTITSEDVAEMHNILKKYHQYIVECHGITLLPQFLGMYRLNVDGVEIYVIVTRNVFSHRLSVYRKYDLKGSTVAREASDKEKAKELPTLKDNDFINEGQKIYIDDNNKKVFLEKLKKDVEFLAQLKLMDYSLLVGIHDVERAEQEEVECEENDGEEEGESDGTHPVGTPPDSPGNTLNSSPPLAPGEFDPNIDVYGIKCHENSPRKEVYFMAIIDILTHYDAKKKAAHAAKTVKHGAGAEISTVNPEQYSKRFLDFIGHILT
Experiment: qHTS for Inhibitors of phosphatidylinositol 5-phosphate 4-kinase (PI5P4K); also: value at the top dose of about 77 µM
Conditions: PI5P4Kalpha enzyme, ADP-Glo luminescence, 60 min; active compounds read low
Excerpt: In addition to finding PI5P, we discovered the type II phosphatidylinositol 5-phosphate 4-kinase (PI5P4K) family (alpha, beta, gamma isoforms) that catalyze the conversion of PI5P to PI(4,5)P2. Alternatively, PI(4,5)P2 can also be synthesized through phosphatidylinositol-4-phosphate (PI4P) by the type I phosphatidylinositol 4-phosphate 5-kinases (PI4P5K). These PI5P4K enzymes therefore represent one way by which cells can regulate endogenous PI5P levels and play important roles in insulin signaling and in stress responses.
This proposal aims to identify and optimize specific modulators of human PI5P4K, phosphatidylinositol-5-phosphate 4-kinase (Type II PIPK), a family of kinases that regulate AKT signaling and tumor cell growth. In this project we aim to identify inhibitors of human PI5P4K using a quantitative high-throughput screening approach against the MLSMR containing ~400,000 small molecules.
NIH Chemical Genomics Center [NCGC]
NIH Molecular Libraries Probe Centers Network [MLPCN]
Assay Submitter (PI): Atsuo Sasaki, Beth Israel Deaconess Medical Center
2 microL of PI5P4Kalpha/substrate buffer (columns 1-2, 5-48) are dispensed into Greiner white solid bottom 1536-well assay plates; column 3 receives only PI5P4Kalpha buffer as 0x substrate controls; column 4 receives only substrate buffer as 0x PI5P4Kalpha controls. Final assay buffer consists of 0.038 M HEPES pH 7.4, 0.28 mM EGTA, 0.1% CHAPS, and 5% DMSO (final concentration). Compounds are then transferred via Kalypsys pin tool equipped with 1536-pin array (10 nL slotted pins, V&P Scientific, San Diego, CA). Following addition of compound, 1 microL of ATP (5 microM final concentration, all columns) is added to initiate the reaction. ATP is diluted in an assay buffer consisting of 0.02 M HEPES pH 7.4, 60 mM MgCl2, 15 microM ATP, and 0.1% CHAPS. The plates are then incubated at room temperature for 60 minutes. ADP-Glo reagent 1 is added (2 microL) and plates incubated for 45 minutes, before ADP-Glo reagent 2 (4 microL) is added and plates incubated for 30 minutes. They are then transferred to a ViewLux high-throughput CCD imager (PerkinElmer) wherein single end-point measurements of luminescence are acquired using a clear filter.
% is scaled to controls: 0 for no effect and ±100 for the full control effect.

Row | SMILES | max response
1 | COc1cc(C(=O)N2Cc3ccc(Br)cc3-n3nncc3C2)cc(OC)c1OC | -0.882%
2 | CCCCC(=O)N/N=C/c1c(O)n(-c2ccccc2)c(=O)[nH]c1=O | -1.14%
3 | CSCCC(c1nnnn1C(C)(C)C)N1CCC(n2c(=O)[nH]c3ccccc32)CC1 (stereo not given) | 8.06%
4 | O=c1[nH]c2ccccc2n1C1CCN(C(c2ccnc3ccccc23)c2nnnn2Cc2ccccc2)CC1 (stereo not given) | -3.14%
5 | O=C(NCC1=C(c2ccc3ccccc3c2)C[C@@H]2CC[C@H]1N2Cc1ccco1)c1cccs1 | -1.39%
6 | c1ccc(N2Cc3ccccc3-n3nncc3C2)nc1 | -2.17%
7 | CCC(=NCCc1ccccc1)c1c(O)n(C2CCCCC2)c(=O)[nH]c1=O | -4.68%
8 | COc1cccc(C(c2nnnn2-c2ccc3c(c2)OCCO3)N2CCC3(CC2)C(=O)NCN3c2ccccc2)c1OC (stereo not given) | -0.4%
9 | O=c1c2ccccc2[nH]c(=S)n1-c1cccc(Cl)c1 | -8.39%
10 | COC(=O)C1=C(c2ccc(OCc3ccccc3)cc2)C[C@@H]2CC[C@H]1N2C(=O)NCc1ccc(Cl)cc1 | 5.92%
11 | O=C(NC1CCCCC1)N1Cc2cc(N3CCCCC3)ccc2-n2nncc2C1 | -0.829%
12 | O=C1NC(=O)C(Cc2ccccc2)C(=O)N1 | -28.7%
13 | O=C1NC(=O)N(CCc2ccc(F)cc2)C(=O)/C1=C/C=C/c1ccccc1 | -26.8%
14 | O=c1[nH]c2ccccc2n1C1CCN(C(c2ccccc2)c2nnnn2Cc2ccccc2)CC1 (stereo not given) | -4.66%
15 | O=C1NC(=O)N(c2ccccc2)C(=O)/C1=C/c1ccc([N+](=O)[O-])s1 | -72.2% (active)
16 | CC(=O)NCC1=C(c2ccc3ccccc3c2)C[C@@H]2CC[C@H]1N2Cc1ccco1 | -10.1%
17 | O=c1[nH]c(=O)n(Cc2ccccc2)c(O)c1/C=N/Nc1c(F)c(F)c(F)c(F)c1F | 4.31%
18 | O=C1NC(=O)N(Cc2ccco2)C(=O)/C1=C\c1cccn1CCOc1ccccc1 | -24.2%
19 | C=CCN(CC=C)C(=O)Nc1ccc(OCC)cc1 | -4.12%
20 | CCn1cc(CN2CCCC(C(=O)c3cccc(C(F)(F)F)c3)C2)cn1 (stereo not given) | 5.27%
21 | O=c1c2ccccc2nc(CBr)n1-c1ccc(Cl)cc1 | -9.65%
22 | CCOC(=O)[C@]12Cc3cc(OC)ccc3[C@H]1N(C(C)C)C(=O)c1ccccc12 | 1.48%
23 | CC(=CCOc1ccc2ccc(=O)oc2c1)C1=CC(=O)C(C)(C)O1 | 4.71%
24 | Cc1c(C(=O)O)cccc1-n1c(C)cc(/C=C2\C(=O)NC(=O)N(c3ccc4c(c3)OCO4)C2=O)c1C | -18.8%
25 | COC(=O)C[C@H]1CC[C@H]2NC[C@@H](O)COC[C@@H]2O1 | -5.22%
26 | Cc1ccccc1N1C(=O)NC(=O)/C(=C\c2cc(C)n(C)c2C)C1=O | 0.241%
27 | COc1ccc(NC(=O)N2Cc3ccccc3-n3nncc3C2)cc1 | -4.3%
28 | Cc1cccc(N2C(=O)NC(=O)/C(=C\c3cnn(-c4ccccc4)c3)C2=O)c1 | -69.1% (active)

Row | SMILES | max response
29 | O=P(OC1=CCCCC1)(c1ccccc1)c1ccccc1 | 1.07%
30 | CCOC(=O)CNC(=O)N1Cc2cc(N3CCCCC3)ccc2-n2nncc2C1 | 7.51%
31 | CC(C)CN1Cc2cc(N3CCCCC3)ccc2-n2nncc2C1 | -0.0123%
32 | COc1ccc(-n2nnnc2C(c2cccc3ccccc23)N2CCC(n3c(=O)[nH]c4ccccc43)CC2)cc1 (stereo not given) | 0.885%
33 | O=C(N/N=C/c1c(O)n(Cc2ccccc2)c(=O)[nH]c1=O)c1ccccc1 | -53.6% (active)
34 | COc1ccc2c(c1)NP(=S)(c1ccccc1)N2 (stereo not given) | -27.5%
35 | COC(=O)C1=C(c2ccc(OCc3ccccc3)cc2)C[C@@H]2CC[C@H]1N2C(=O)NCc1cccc(F)c1 | 0.749%
36 | c1cc2c(c(NC3=NCCCS3)c1)CCCC2 | -10.3%
37 | O=C(O)CCn1cc(C=C2C(=O)NC(=S)NC2=O)c(-c2cccc(Br)c2)n1 | -58.5% (active)
38 | S=C(NCCc1ccccc1)N1Cc2cc(N3CCOCC3)ccc2-n2nncc2C1 | -1.37%
39 | COC(=O)CN(CCCl)P1(=O)OCCCN1CCCl (stereo not given) | -2.26%
40 | COc1cccc(N2C(=O)NC(=O)/C(=C\c3ccc([N+](=O)[O-])s3)C2=O)c1 | -64.2% (active)
41 | CCC(=NCCCO)c1c(O)n(-c2ccc(OC)cc2)c(=O)[nH]c1=O | 0.144%
42 | CCOC(=O)c1cccc(C2=C(CNC(=O)c3ccncc3)[C@H]3CC[C@@H](C2)N3Cc2ccccc2)c1 | -3.84%
43 | O=C1NC(=O)C(C/C=C/c2ccccc2)C(=O)N1 | -78.1% (active)
44 | COc1cccc(N2C(=O)NC(=O)/C(=C\c3cn(C)c4ccccc34)C2=O)c1 | 5.95%
45 | O=C1NC(=O)N(Cc2ccco2)C(=O)/C1=C\c1ccc(-c2ccc(F)cc2)o1 | -73.5% (active)
46 | CCOC(=O)[C@]12Cc3ccccc3[C@H]1N(C1CCCCC1)C(=O)c1cc(OC)ccc12 | -1.4%
47 | O=C1NCN(c2ccccc2)C12CCN(C(c1cccs1)c1nnnn1C1CCCCC1)CC2 (stereo not given) | -2.62%
48 | CCC(=O)c1ccc(OCC(=O)N2CCN(CC(=O)Nc3ccc(C)cc3)CC2)cc1 | 1.24%
49 | C=CCN1C(=O)NC(=O)/C(=C/c2ccc(OCC(=O)Nc3ccc(C)cc3)cc2)C1=O | -72.6% (active)
50 | O=C1CC(=O)N(Cc2ccccc2)C(=O)N1CCCCCCN1C(=O)CC(=O)N(Cc2ccccc2)C1=O | -68.4% (active)
51 | COc1ccc(C2C=C(C)Oc3c2c(=O)oc2ccccc32)cc1OC (stereo not given) | 1.36%
52 | O=C(CN1CCCC1=O)NCCc1ccccc1 | 1.78%
53 | COc1ccc(N2C(=O)/C(=C/c3ccco3)C(=O)NC2=S)cc1 | -103% (active)
54 | CC/C(=N\NC(=O)c1ccccc1O)c1c(O)n(Cc2ccccc2)c(=O)[nH]c1=O | -90.3% (active)
55 | Cc1ncoc1C(=O)NCC1=C(c2cccc3ccccc23)C[C@@H]2CC[C@H]1N2Cc1ccco1 | 7.08%
